According to the supplement of paper PMC12819154, “High-throughput peptide-centric local stability assay extends protein–ligand identification to membrane proteins, tissues and bacteria” (Nature Structural & Molecular Biology, 2025):

These targets were tested with CN[C@@H]1C[C@H]2O[C@@](C)([C@@H]1OC)n1c3ccccc3c3c4c(c5c6ccccc6n2c5c31)C(=O)NC4 [staurosporine] (assay: log2 fold change of tryptic peptide abundance, ligand vs vehicle (limited proteolysis) (log2 ratio); higher = more trypsin-susceptible (destabilized)). Conditions: ligand concentration: 20 uM; sample: mouse liver crude lysate; replicate design: treated separately.

Sequence of UniProt O35493 (O35493 whole entry, looked up): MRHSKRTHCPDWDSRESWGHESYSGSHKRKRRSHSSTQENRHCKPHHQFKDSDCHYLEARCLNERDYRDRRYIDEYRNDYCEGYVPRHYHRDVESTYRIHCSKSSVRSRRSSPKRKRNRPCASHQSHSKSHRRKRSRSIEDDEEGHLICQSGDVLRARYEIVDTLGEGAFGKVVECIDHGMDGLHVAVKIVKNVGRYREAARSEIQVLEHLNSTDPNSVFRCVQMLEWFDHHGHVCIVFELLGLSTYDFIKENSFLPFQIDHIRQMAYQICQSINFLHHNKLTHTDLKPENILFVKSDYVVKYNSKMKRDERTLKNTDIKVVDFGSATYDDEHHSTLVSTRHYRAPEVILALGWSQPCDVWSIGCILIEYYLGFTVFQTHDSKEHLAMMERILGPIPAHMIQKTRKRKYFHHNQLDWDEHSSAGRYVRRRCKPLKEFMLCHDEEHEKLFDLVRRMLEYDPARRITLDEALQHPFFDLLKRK
Sequence of UniProt Q9WVD5 (Q9WVD5 whole entry): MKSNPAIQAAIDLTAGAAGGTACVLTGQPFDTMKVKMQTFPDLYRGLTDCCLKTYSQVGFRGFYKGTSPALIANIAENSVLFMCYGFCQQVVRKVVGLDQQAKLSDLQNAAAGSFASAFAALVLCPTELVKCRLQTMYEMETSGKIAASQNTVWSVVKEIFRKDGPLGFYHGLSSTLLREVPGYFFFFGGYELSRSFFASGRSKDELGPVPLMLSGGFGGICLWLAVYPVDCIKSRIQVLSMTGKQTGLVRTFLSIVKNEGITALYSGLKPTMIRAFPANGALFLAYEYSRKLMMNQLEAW
Sequence of UniProt Q6P9R2 (Q6P9R2 whole entry): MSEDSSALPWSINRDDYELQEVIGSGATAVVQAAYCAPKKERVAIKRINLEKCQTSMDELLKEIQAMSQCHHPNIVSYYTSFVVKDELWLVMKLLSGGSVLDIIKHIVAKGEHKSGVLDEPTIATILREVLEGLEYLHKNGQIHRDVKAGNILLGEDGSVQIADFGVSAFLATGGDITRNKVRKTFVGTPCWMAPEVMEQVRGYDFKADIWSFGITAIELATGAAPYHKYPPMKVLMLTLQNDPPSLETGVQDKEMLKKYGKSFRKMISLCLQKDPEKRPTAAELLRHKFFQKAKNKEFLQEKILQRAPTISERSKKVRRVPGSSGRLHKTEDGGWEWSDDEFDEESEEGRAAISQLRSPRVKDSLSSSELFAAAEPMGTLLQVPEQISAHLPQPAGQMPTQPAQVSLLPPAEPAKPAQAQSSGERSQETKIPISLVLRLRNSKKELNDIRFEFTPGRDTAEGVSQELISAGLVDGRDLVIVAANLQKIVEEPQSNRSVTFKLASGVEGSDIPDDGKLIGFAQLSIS
Sequence of UniProt P51174 (P51174 whole entry): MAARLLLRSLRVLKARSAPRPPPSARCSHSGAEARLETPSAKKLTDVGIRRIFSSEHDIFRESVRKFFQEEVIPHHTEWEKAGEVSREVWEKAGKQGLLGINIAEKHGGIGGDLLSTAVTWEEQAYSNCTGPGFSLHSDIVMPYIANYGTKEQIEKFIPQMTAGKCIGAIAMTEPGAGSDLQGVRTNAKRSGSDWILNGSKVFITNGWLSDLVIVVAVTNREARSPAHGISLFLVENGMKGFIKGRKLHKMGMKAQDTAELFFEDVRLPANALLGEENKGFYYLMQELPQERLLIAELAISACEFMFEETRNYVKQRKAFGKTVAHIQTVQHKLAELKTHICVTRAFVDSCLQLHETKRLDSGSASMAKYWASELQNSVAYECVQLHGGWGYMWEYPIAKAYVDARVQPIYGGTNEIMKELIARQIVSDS

Which log2 fold change does the source give for “UniProt Q9WVD5 (peptide sequence: TYSQVGFR, peptide start residue: 54)” here?
The log2 fold change was -1.35.

“UniProt O35493 (peptide sequence: ILGPIPAHMIQK, peptide start residue: 392)” was tested. Which log2 fold change did it give?
Its log2 fold change is -2.87.

For “UniProt Q6P9R2 (peptide sequence: EVLEGLEYLHK, peptide start residue: 129)”, which log2 fold change is on record?
Its log2 fold change is -0.823.

Which log2 fold change does the source give for “UniProt P51174 (peptide sequence: SPAHGISLFLVENGMKGFIK, peptide start residue: 225)” here?
The log2 fold change was 0.439.
